# Data published in PubChem BioAssay AID1347426 (Functional Genomics Laboratory (NCATS/FGL), 2020).
# Among all 31,000 sequences or so, about 1,400 (4.5%) were called active.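 How the source made its calls: active means median seed-adjusted z-score above 1 or below -1; inactive means the rest.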 This excerpt belongs to a sample that is enriched for actives.
# Test: Novel Modifiers of Survival Motor Neuron (SMN) Protein: Gene Identification via Genome-wide siRNA Screen;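 further: luminescence tracks full-length SMN protein made from the SMN2 reporter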
# Conditions: HEK293T SMN2-luciferase reporter, siRNA knockdown, 72 h; actives lie on both sides
# In short: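 Luciferase signal, proportional to full-length SMN made from an SMN2 cDNA reporter in stable HEK293T cells, was read 72 h after siRNA reverse transfection. Values were expressed as MAD scores after non-targeting-control normalization and log10 conversion; seed analysis flagged off-targets.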
row,Sequence,median seed-adjusted z-score
1,UGCCCGCUGUAGAUGAGAATT against APOC2,-0.0599 (inactive)
2,GAAGGUUUCUGUGCCCUCATT against SLC4A9,0 (inactive)
3,CAUUAGCAGUUGUCCCGUUTT against P2RY10,-0.432 (inactive)
4,GAAGUUCAUACUAAGCGUATT against TPR,-1.03 (active)
5,GCAACGUGUUGAUGAUGCATT against ADAD1,-0.0795 (inactive)
6,GCUCGGUGGAAAAACGUGATT against SCN3A,-0.0556 (inactive)
7,GGAACAGCACAGAACAGCATT against ARID5A,0.0642 (inactive)
8,GGGUACAACUCUUUGAAGATT against MNAT1,-0.335 (inactive)
9,GGCUAAUACUGGAAUUGCUTT against SLC38A2,-1.04 (active)
10,GGAGAUAAGAGAUCAUAUUTT against OXNAD1,0.36 (inactive)
11,CUACCGCAUCAGUAACAGATT against DDX21,-0.251 (inactive)
12,GCUUACGGCUUGUACCUGATT against SFRS17A,-0.389 (inactive)
13,GUGCCUAAGUCUUUAGUUUTT against IFI35,0.105 (inactive)
14,GCAGUUCCCUUAGAGCUAGTT against MAP4,1.67 (active)
15,GUACAGGCCCUACAUCAUUTT against LRP5,-1 (active)
16,GCACGAUAUUAUGAUCCAATT against PPAT,-1.51 (active)
17,AAGACAUGAUGUUCCACAATT against ADCY6,-0.0652 (inactive)
18,AGCUGGUUCACGACAUGAATT against TRIP6,1.03 (active)
19,GCAGCUCUGAGAACGGCAATT against ARHGEF1,-0.0658 (inactive)
20,CCGCUGAGGUGACAACAAATT against XRCC5,-1.11 (active)
21,GUGUAUUACCUGAGAAUCATT against CYP24A1,0.136 (inactive)
22,GAACAUCGCAUAAUCCUGATT against ORC1L,-0.536 (inactive)

row,Sequence,median seed-adjusted z-score
1,GAGCGUGACUGGGUUCUAATT against DDX5,0.891 (inactive)
2,GACUGUAUCCAAACGAAUUTT against SLITRK2,-0.246 (inactive)
3,GUCUGUAGUUCACCCGUUATT against USP9Y,0.012 (inactive)
4,AAAAAUCGCUGGACAUGUATT against DNASE2B,0.86 (inactive)
5,CAUCAUCUCUGGAACUCUUTT against ALAS2,-0.142 (inactive)
6,AGUUCAUUCUGACAGAUGATT against VDR,-0.031 (inactive)
7,CUCUUUGACGUGUCUCAUATT against AMT,-0.506 (inactive)
8,GCCCAUGUCCCAAAUCACATT against PDE4A,-0.147 (inactive)
9,GGCGAGAUCUUUAUACGCATT against ZNF224,0.0073 (inactive)
10,CAAUCCAGGUGAUCGCAAATT against TPMT,0.19 (inactive)
11,CCUAUACUGUGGGCUAUAATT against STARD4,0.173 (inactive)
12,GAAGCUUGAUCUAAUUAUATT against ZNF182,0 (inactive)
13,GAUGAGUAUGCAAAAUUUATT against ATR,-0.217 (inactive)
14,GCUUUAGAGUUCCAUAUGATT against PIK3CG,0.576 (inactive)
15,GCAGAGAUUUCCAAGAAAATT against GPR32,-1.2 (active)
16,CCUCGUCCGUAGUCUCCUUTT against ADRB1,1.06 (active)
17,CGAGUAUGGUUUCCGCAAATT against UHMK1,-0.269 (inactive)
18,GGACAAAGACUGGUACGUUTT against HTT,-0.234 (inactive)
19,CGAUGUCAGUAGGAACCUUTT against PSMC1,-2.23 (active)
20,GAAUGACCCUGUACCCUAUTT against TAF2,-0.243 (inactive)
21,GCCUGAAACUGGAGCCUCATT against SLC3A2,-0.0428 (inactive)
22,CGACCUUCAAAGUUAACAATT against CLIP1,0.853 (inactive)

row,Sequence,median seed-adjusted z-score
1,GCAUAAUAAGGGUAGGGAUTT against DDX53,-0.136 (inactive)
2,ACAUAGUAAAGACUUUCUATT against PIGA,-0.0514 (inactive)
3,GGAAAUCUCGGAGAUCACATT against MLYCD,-0.154 (inactive)
4,CGGUAUCACCGUUGAUGAATT against ARID1A,-1.14 (active)
5,UGAGCAGUGAGAACCCAUATT against PEAR1,0.071 (inactive)
6,CCUUGUUUAUCAUAAGGGATT against ZNF613,-0.189 (inactive)
7,CCAUCACCUUCAAUCCGCUTT against PEMT,0.0218 (inactive)
8,CACCAUUGCAAACCAAAUATT against KCNQ5,0.0191 (inactive)
9,AGUUCACCCUCGUACUCUATT against FURIN,0.0975 (inactive)
10,CAUUCGCAAAGGUAUCAUUTT against SLC20A2,-0.0546 (inactive)
11,GCAAUCUUGUUGUACACCATT against ZNF432,-0.124 (inactive)
12,GCAAGGCGGUGUUUAUGGATT against DLX1,0.0356 (inactive)
13,GGCCUACAGCUGGAAGGAATT against CHRM1,1.1 (active)
14,AGGUCAGGGUUACAGCUUUTT against MPP2,0.0496 (inactive)
15,GCUGGUACCCUGGAGGAAATT against GNRH2,1.13 (active)
16,GAACCUCAGUCAAAUCGAUTT against OXSR1,-0.0682 (inactive)
17,CCCUUAGACUCUAAGCCCATT against HSD17B14,0.386 (inactive)
18,GGUUCUUCCCGUUGUCUUUTT against TOMM22,0.486 (inactive)
19,GCAAAGCUAUUGCAUUGAATT against HSDL2,-0.0717 (inactive)
20,CCGUGAUCGUGAAGCUAGATT against PKD2,0.219 (inactive)
21,GGACUGUACAACACUCUGATT against TGFB3,-0.354 (inactive)
22,GGAAGGCAUUACUCACUUATT against SIRT3,-0.341 (inactive)

row,Sequence,median seed-adjusted z-score
1,CCCACUAAAUUUUCGGAAATT against ATAD2,-0.246 (inactive)
2,GACUAUUCCCUGCACCACATT against ABHD9,0.486 (inactive)
3,GCUUAUCGGUUGAUCAUCATT against SLC6A4,1.43 (active)
4,CAUUCGCUCUGGUACUUAUTT against CRYZ,-0.809 (inactive)
5,GCAUUGGUAAAAUUGCUAATT against AVIL,-0.127 (inactive)
6,GACUAAAGAUUCAGAUAAATT against TRIM13,0.712 (inactive)
7,CUGUUGGUAUUGUCCACAATT against MAL,0.0733 (inactive)
8,GCAUGAACAUUACGGAUAUTT against CARS,0 (inactive)
9,GCGAGGGCCUUUUUGAGUATT against CRYAA,-1.03 (active)
10,GGAGGAUAGCAGCAGAAGATT against ATP5I,-0.871 (inactive)
11,GAGGCUCAAUGUUACACCATT against ACAT1,-0.848 (inactive)
12,CCAUCGUGGUAGAUCCGUUTT against CBL,-0.417 (inactive)
13,GGUCACGGAUUGCUUUUUATT against DUS1L,0.0698 (inactive)
14,CCAAACCACUACAACCCUUTT against RPP21,-1.09 (active)
15,CACUAGAUCGCGAUAAUAATT against DDB1,0.231 (inactive)
16,CAUCGUCCAUGACAAGUCATT against GTF2IRD1,-0.282 (inactive)
17,CAGCCAUGAUAAUAAAGCUTT against RARRES2,-0.125 (inactive)
18,GGAGACUAGUAAGCACUAUTT against JARID1B,0 (inactive)
19,GAAUGAGGUUGACUUCUAUTT against CASQ2,0.4 (inactive)
20,CAUGAACCCUUGGUAGAUATT against TBRG1,-1.47 (active)
21,GCCUUUGCAGGUAUCAGAATT against LYPLA1,0 (inactive)
22,CAGUGAAAAGUGACGCGGATT against DZIP1,-0.138 (inactive)

row,Sequence,median seed-adjusted z-score
1,GGGAGUAUAUUUUGAUGAATT against RARS2,-0.0247 (inactive)
2,AAACAUUAUUUACCAUUCATT against ZNF439,-0.26 (inactive)
3,CCAACAAGCUGUCUCCCUATT against CENPB,0.292 (inactive)
4,CAGCUGUUCUCAUAUGCUATT against ATP5G3,0 (inactive)
5,GACUGUCGCUGGUUGGAGATT against ACPT,-0.114 (inactive)
6,GAUUUUAUCUCAGUACAUUTT against UCK2,-1.51 (active)
7,GGUUUUAACUGGAACUGGATT against HIF1AN,-0.0315 (inactive)
8,AGUCAGCUCCGAUACUUCATT against CAPN10,0.364 (inactive)
9,CACCCAACACCAAACUGUATT against HSPB6,0.394 (inactive)
10,AGAUGAUCGCUGAGUUCAATT against TNNC2,-0.773 (inactive)
11,GAAAGGCAGUUUUCGUAAATT against NXF3,0.672 (inactive)
12,GGACACUAUAAGAAAGGAATT against FNTA,1.04 (active)
13,CGAGGACACCCUUAGCAGUTT against ADRA1B,-0.472 (inactive)
14,GGGUUGUUUCAAUCUAACATT against HDAC2,-1.27 (active)
15,GUAUGGAGAUCUCUACGGATT against RYR3,0 (inactive)
16,GGAGCAGACGGUGACCAAATT against CIB3,0.234 (inactive)
17,AGUAUGUGCUGAUCCGAGUTT against PHPT1,1.27 (active)
18,GGAAAUUACGGCUACAGAATT against AP1S3,0.153 (inactive)
19,CCUGCCCAGAGAUACGAAATT against SMURF1,-1.4 (active)
20,GCAUCCUUGUGUACAUGUGTT against USP41,0.808 (inactive)
